# Legend:
# Format in all cases: functional
# [1] = system: Plasmodium falciparum; assay: GSK_TCMDC: Inhibition of Plasmodium falciparum 3D7 in whole red blood cells, using parasite LDH activity as an index of growth. Test compounds present at 2uM
# [2] = system: Plasmodium falciparum; assay: GSK_TCMDC: Inhibition of Plasmodium falciparum Dd2 in whole red blood cells, using parasite LDH activity as an index of growth. Test compounds present at 2uM
# [3] = system: HepG2; assay: GSK_TCMDC: Percent inhibition of human HepG2 cell line. Test compounds present at 10uM.
Compound,Inhibition [1] [%],Inhibition [2] [%],Inhibition [3] [%]
O=C(Nc1ccc(C(=O)Oc2ccc3ccccc3c2)cc1)N[C@@H](Cc1ccc(O)cc1)C(=O)NC1CCN(Cc2ccc(O)cc2)C1.O=C(O)C(F)(F)F (stereo not given in full),86,1,1
CS(=O)(=O)c1ccc(-n2nc(C(F)(F)F)cc2-c2ccc(C=NOCC(=O)O)o2)cc1,87,0,0
O=C(O)C(F)(F)F.OC1CCCN(Cc2cccc(-c3ccc(-c4nc5cc(F)ccc5[nH]4)cc3)c2)C1 (stereo not given),100,42,16
Cn1c(Nc2cc(C(C)(C)C)on2)nc2cc(Nc3ccnc(Nc4cccc(S(=O)(=O)N5CCOCC5)c4)n3)ccc21,100,96,32
CN(C)CCOc1ccc(-c2cc(-c3ccc(Cl)c(O)c3)c(-c3ccncc3)[nH]2)cc1.Cl,98,92,54
N#Cc1cnc2cc(-c3cnc(CNCCN4CCOCC4)s3)ccc2c1Nc1ccc(Oc2ccccc2)cc1,97,83,30
Cc1ccccc1C(=O)Nc1cccc(-c2nc3ncccn3c2C)c1,94,94,0
CN1CCCc2ccc(NC(=O)c3cc(-c4ccc(Cl)cc4)cs3)cc2C1.O=C(O)C(F)(F)F,94,40,35
O=C(Nc1ccc(C(F)(F)F)cc1)N[C@H]1CCN(CCCCCNC(=O)C2CC2c2ccc(Cl)c(Cl)c2)C1 (stereo not given in full),96,0,41
CC1CCCCN1S(=O)(=O)c1ccc(NC(=O)c2cc(-c3ccccc3O)n[nH]2)cc1 (stereo not given),90,96,26
CCc1cn2c3c(cc(C(=O)N[C@@H](Cc4ccccc4)[C@H](O)CNCc4cccc(C)c4)cc13)N(C)S(=O)(=O)CC2.O=CO,96,98,5
CCCCNC(=O)[C@H](CC1CCCCC1)NC(=O)c1ccc(O)c(-c2ccc(Cl)c(Cl)c2)c1,98,99,0
COc1ccc2c(NN=Cc3cccc(C)n3)ccnc2c1,96,51,0
Cc1cc(N[C@@H](CC(C)C)C(=O)NCCOc2ccccc2)nc(NCC2CCCCC2)n1.O=C(O)C(F)(F)F,97,53,24
c1ccc(-c2cc3cccc(-c4nc5cnccc5[nH]4)c3o2)cc1,100,95,37
Cc1ccc(C2(C)CC(C)(C)N(C(=O)COc3ccc4ccccc4c3)c3ccccc32)cc1 (stereo not given),100,98,0
CCCCc1cc(NCc2ccncc2)nc(Nc2ccc(C)cc2)n1,100,59,7
CCC(C)C(COC(=O)c1cc(OC)c(OC)c(OC)c1)N(C)CCN(C)C(COC(=O)c1cc(OC)c(OC)c(OC)c1)C(C)CC.Cl (stereo not given),84,45,20
CN(C)CCNCc1cccc(-c2ccc3c(Nc4cc(O)c(Cl)cc4F)ccnc3c2)c1,99,59,6
Cc1ccc2c(=NN=CC=Cc3ccccc3)cc(C)[nH]c2c1,92,13,3

Compound,Inhibition [1] [%],Inhibition [2] [%],Inhibition [3] [%]
CC(C)C[C@H]1c2[nH]c3ccc(Cl)cc3c2CCN1C(=O)CCc1ccccc1,95,81,0
Cn1cc(C2CCN(CCCCNC(=O)c3ccc(C(=O)Nc4ccc(C#N)cc4)cc3)CC2)c2ccccc21,100,58,16
COc1cc(NC(=O)c2sc(-c3ccc(Cl)cc3)cc2NC(=O)N2CCCC2)ccc1OCCN1CCCC1,100,61,22
CC(Cc1ccc(NC(=O)c2ccc(CNCCCCc3ccccc3)cc2)cc1)NCCc1cccc(Cl)c1.Cl (stereo not given),100,96,100
COc1cc(Cc2cnc(N)nc2N)ccc1Oc1ccc(N)cc1,93,0,0
CN(c1ccc(NC(=O)c2ccc(F)cc2)cc1)C1CCN(Cc2cccc(F)c2)C1.O=C(O)C(F)(F)F (stereo not given),81,74,3
Cc1ccc(CN(Cc2ccc(C(=O)N(C)C)cc2)Cc2ccc3c(c2)OCCO3)cc1C,91,87,10
CN(C)CCNCc1cccc(-c2ccc3c(Nc4ccc(Oc5ccccc5)cc4)ccnc3c2)c1,100,99,31
COCCCN=C(S)NN=C(C)c1ccccn1,100,99,55
Cc1nnc2c(NC(=O)NC3CCCC3)cc3cc(-c4ccc(CN5CCN(C)CC5)cc4)ccc3n12,99,91,100
Cc1[nH]c(C)c(-c2ccc(-c3ccccc3Cl)nc2)c(=O)c1Br,97,96,0
COc1ccc(Nc2nc(N)c3cc(OC)c(OC)cc3n2)cc1OC.Cl,99,5,0
Cc1ccccc1C1CCN(C2CCC(NC(=O)c3cc(-c4ccccc4)oc3C)CC2)CC1 (stereo not given),100,32,46
COc1ccc(-c2cccc(NC(=O)c3cccc(C#N)c3)c2)cc1CN1CCCN(C)CC1.O=C(O)C(F)(F)F,100,99,22
CCCCOc1cc(CNCCCCCCNCc2cc(OCCCC)cc3ccccc23)c2ccccc2c1.CS(=O)(=O)O,100,92,99
CCCCCN1CCCC(NS(=O)(=O)c2cccc(C(=O)Nc3cccc(C(F)(F)F)c3)c2)C1.O=C(O)C(F)(F)F (stereo not given),86,5,22
CC(C)c1sc(N2CCN(C)CC2)nc1C(=O)NCCc1ccc(Cl)c(Cl)c1.O=C(O)C(F)(F)F,98,79,10
Cc1nc(-c2cccc(Nc3nccc(NCC(O)c4cccc(F)c4)n3)c2)cs1 (stereo not given),98,59,39
CCNc1cc(C(=O)N[C@@H](Cc2ccccc2)[C@H](O)CNC2CCC(C)(C)CC2)cc(N2CCCCS2(=O)=O)c1.Cl,98,71,1
Cc1noc(C)c1-c1ccc2c(Nc3ccc([N+](=O)[O-])cc3)c(C(N)=O)cnc2c1.Cl,100,98,4

Compound,Inhibition [1] [%],Inhibition [2] [%],Inhibition [3] [%]
COc1cccc2c(NN=Cc3cccc(F)c3)ccnc12,99,44,12
COc1cc(Nc2ccnc3ccc(C(F)(F)F)cc23)cc(OC)c1OC,100,100,15
Cc1cc2nc(N=C3NC4(c5ccccn5)NC(=Nc5nc6cc(C)c(C)cc6[nH]5)NC4(c4ccccn4)N3)[nH]c2cc1C.O=C(O)C(F)(F)F (stereo not given),87,62,3
CCCCCCn1c(Sc2ccc(C#N)c([N+](=O)[O-])c2)nnc1-c1cc(OC)cc(OC)c1,95,41,35
COc1ccc2nccc([C@@H](O)CN3CCC(NC(=O)c4cccc(C(=O)c5ccccc5)c4)CC3)c2c1,99,99,13
Cc1[nH]c(C)c(-c2ccc(OCCOc3ccc(C(F)(F)F)cn3)cc2)c(=O)c1Br,97,97,25
Cl.O=C(/C=C/c1ccc(Cl)c(Cl)c1)N1CCC(CCN2CCC(c3c[nH]c4cnccc34)CC2)CC1,100,100,93
Cc1nc2nc(N)nc(N)c2c(C)c1Cc1ccccc1Br.Cl,92,2,65
Cc1cccc2nc(-c3ccc(-c4ccc(CNCC5CCCO5)cc4)cc3)[nH]c12.O=C(O)C(F)(F)F (stereo not given),100,81,36
Cc1cccc2nc(-c3cccc(-c4cccc(CN5CCCC5CN)c4)c3)[nH]c12.O=C(O)C(F)(F)F (stereo not given),100,72,15
CCc1cn(C)c2c(N3CCCC3=O)cc(C(=O)N[C@@H](Cc3ccccc3)[C@H](O)CNC(C)(C)CCCC(C)C)cc12,97,98,15
COc1ccc2nccc(N(C)CC3(O)CCC(NCc4ccc5c(n4)NC(=O)CS5)CC3)c2n1.Cl (stereo not given),98,23,1
C[C@H](Cc1ccc(C[C@@H](C)NCC(O)c2cc(Cl)c(N)c(Cl)c2)cc1)NCC(O)c1cc(Cl)c(N)c(Cl)c1 (stereo not given in full),98,50,26
CC(C)C[C@H](NC(=O)c1ccc(OCCN2CCOCC2)cc1)C(=O)N[C@H](/C=N/N(C)C(=O)c1ccccc1)CCc1ccccc1,91,72,8
CC(=O)Nc1ccc(C(=O)Nc2cccc(-c3cccc(-c4nc5cc(F)ccc5[nH]4)c3)c2)cn1,99,98,0
COc1ccccc1NC(=S)N/N=C/c1ccc(O)cc1O,89,80,35
OC(CNCc1ccccc1Oc1ccccc1)c1cccc(C(F)(F)F)c1 (stereo not given),100,98,0
CN1CCN(C(C(=O)NCc2cc(Cl)cc(Cl)c2)c2ccc(Nc3cccc(C(F)(F)F)c3)cc2)CC1 (stereo not given),85,98,49
CC1(C)CC(=O)c2c(O)cc(OCc3ccncc3)cc2O1.Cl,92,47,80
O=C(Nc1cccc(-c2csc(-c3nc4ccccc4[nH]3)c2)c1)c1cc(=O)c2ccccc2[nH]1,98,39,41

# Reference: ChEMBL document CHEMBL1157539, “Thousands of chemical starting points for antimalarial lead identification” (Nature, 2010)
